Assay [1] concerns DLD1. The assay is described as follows: cell viability (CellTiter-Glo) relative to plate median (fraction of plate median); higher = more viable cells. Conditions: 5 µM; treatment time 24 h; reporter: 7TFP. The method in brief:
(§1)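 After seeding in 384-well plates, colorectal cancer cell lines carrying stable lentiviral TCF/Wnt firefly luciferase reporters (7TFP or TCF4/Wnt) were left 24 h. Library compounds were then added at a final 5 µM for 24 h. A Tecan F500 reader measured firefly luciferase or CellTiterGlo luminescence on parallel plates, with each well normalised to the plate median by webcellHTS2 (additive, no log transformation), and two independent replicates averaged.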

The test system of the next assay is HCT116. The assay is described as above. To be noted: 5 µM; treatment time 24 h; reporter: TCF4/Wnt. The method in brief:
as §1

Assay [2] has as its system SW480. The description is as above. To be noted: 5 µM; treatment time 24 h; reporter: 7TFP. The method in brief: as §1
Assay [3] has as its system DLD1. The assay is described as follows: TCF/Wnt firefly luciferase reporter signal relative to plate median (fraction of plate median); higher = higher Wnt reporter signal. To be noted: 5 µM; treatment time 24 h; reporter: 7TFP. The procedure, abridged:
as §1
A general note: In a reporter assay the amount or activity of a reporter protein is the signal.

Assay [4] relates to SW480. The description is as above. To be noted: 5 µM; treatment time 24 h; reporter: 7TFP. The method in brief:
as §1

± gives the standard deviation of the averaged measurements.

With `O=c1[nH]c2ccccc2n1CCCN1CCC(n2c(=O)[nH]c3cc(Cl)ccc32)CC1` [Domperidone], the cell viability in the assay with DLD1 [1] was 0.898 ± 0.1; in the assay with HCT116 it was 0.83 ± 0.042; in the assay with SW480 [2] it was 0.94 ± 0.063. Besides, the figures for the “TCF/Wnt firefly luciferase reporter signal” value in the assay on DLD1 [3] and with SW480 [4] were 0.997 ± 0.09 and 0.814 ± 0.071, respectively.
On to `Oc1cc(Cl)ccc1Oc1ccc(Cl)cc1Cl`, for which the cell viability is 0.936 ± 0.078 in the assay on DLD1 [1], 0.913 ± 0.011 with HCT116 and 0.954 ± 0.021 with SW480 [2]. Also, the figures for the “TCF/Wnt firefly luciferase reporter signal” value with DLD1 [3] and in the assay with SW480 [4] were 0.983 ± 0.15 and 0.893 ± 0.021, respectively.
`CCC12C=CCN3CC[C@@]4(c5ccc(OC)cc5N(C)[C@H]4[C@@](O)(C(=O)OC)[C@@H]1OC(C)=O)[C@@H]32` (stereo not given in full): the cell viability in the assay with DLD1 [1] amounted to 0.975 ± 0.035; in the assay on HCT116, 0.953 ± 0.025; in the assay with SW480 [2] it was 0.9915 ± 0.0021. Besides, the “TCF/Wnt firefly luciferase reporter signal” value with DLD1 [3] was determined as 0.857 ± 0.042; with SW480 [4], 0.821 ± 0.021.
The matching figures for `CNC(=O)ON=C(C)SC`: 1.01 ± 0.021, 0.928 ± 0.1, 0.985 ± 0.035, 0.98 ± 0.029 and 0.933 ± 0.058.
The matching figures for `COC1CC(OC2CCC3(C)C(CCC4C3CCC3(C)C(C5=CC(=O)OC5)CCC43O)C2)OC(C)C1OC1OC(COC2OC(CO)C(O)C(O)C2O)C(O)C(O)C1O` (stereo not given): 0.873 ± 0.11, 0.969 ± 0.0099, 0.964 ± 0.044, 1.14 ± 0.042 and 1.03 ± 0.098.
The corresponding values for `c1cncc([C@@H]2CCCCN2)c1` are 0.993 ± 0.011, 0.952 ± 0.17, 0.9635 ± 0.0078, 0.971 ± 0.11 and 0.927 ± 0.044.
With `O=C1CCC[C@@H]2[C@H]3C[C@@H](CN12)[C@@H]1CCCCN1C3.[O-][Cl+3]([O-])([O-])O`, the cell viability with DLD1 [1] was 1.01 ± 0.024; with HCT116 it was 0.956 ± 0.053; in the assay on SW480 [2], 0.976 ± 0.021. Also, the results for the “TCF/Wnt firefly luciferase reporter signal” value in the assay on DLD1 [3] and in the assay with SW480 [4] were 0.922 ± 0.022 and 0.97 ± 0.018, respectively.
The matching figures for `CNC(C)(C)Cc1ccccc1`: 1.02, 1.01 ± 0.021, 1.06 ± 0.014, 1.09 and 0.932 ± 0.04.
The corresponding values for `COc1cc2c(cc1OC)[C@@H]1C(=O)c3ccc(OC)c(CC=C(C)C)c3O[C@@H]1CO2` are 0.943 ± 0.11, 0.849 ± 0.042, 0.992 ± 0.011, 0.848 ± 0.069 and 0.947 ± 0.13.
The corresponding values for `CN1CCCCC1c1ccc(-c2cccnc2)nc1` (stereo not given) are 0.963 ± 0.024, 0.901 ± 0.12, 1.01 ± 0.027, 1.03 ± 0.021 and 0.983 ± 0.096.
Consider `CN1CCc2cc3c(cc2C1O)OCO3` (stereo not given), for which the cell viability in the assay on DLD1 [1] was 1.01 ± 0.026; with HCT116, 1.03 ± 0.047; with SW480 [2], 0.995 ± 0.021. For the same molecule, the “TCF/Wnt firefly luciferase reporter signal” value in the assay with DLD1 [3] amounted to 0.956 ± 0.037; in the assay with SW480 [4] it was 0.942 ± 0.064.
The matching figures for `C[C@]12CC[C@H](O)CC1=CC[C@@H]1[C@@H]2CC[C@]2(C)C(=O)CC[C@@H]12`: 1.04, 1.15 ± 0.021, 1.02 ± 0.021, 1.04 ± 0.14 and 0.916 ± 0.026.
Turning to `COc1cccc(C=O)c1OC`, the values for the cell viability in the assay on DLD1 [1], in the assay on HCT116 and in the assay on SW480 [2] were 1.01 ± 0.022, 1.1 ± 0.15 and 1 ± 0.043, respectively. The “TCF/Wnt firefly luciferase reporter signal” value was determined as 1.03 ± 0.073 in the assay on DLD1 [3] and 0.914 ± 0.088 in the assay on SW480 [4].
The corresponding values for `CCCCCCCCCCCCCCCC[n+]1ccccc1` are 0.885 ± 0.07, 0.797 ± 0.13, 0.95 ± 0.028, 0.773 ± 0.062 and 0.661 ± 0.073.
The corresponding values for `COc1cc([C@@H]2c3cc4c(cc3[C@H](O)[C@H]3COC(=O)[C@@H]23)OCO4)cc(OC)c1OC` are 1.04 ± 0.1, 0.774 ± 0.025, 1.22 ± 0.11, 0.819 ± 0.052 and 0.887 ± 0.057.
For `CN1C[C@H](C(=O)N[C@]2(C)O[C@@]3(O)[C@@H]4CCCN4C(=O)[C@H](Cc4ccccc4)N3C2=O)C[C@@H]2c3cccc4[nH]cc(c34)C[C@H]21`, the cell viability in the assay on DLD1 [1] amounted to 0.89 ± 0.098; with HCT116 it was 0.878 ± 0.054; in the assay with SW480 [2], 1 ± 0.037. Further, the “TCF/Wnt firefly luciferase reporter signal” value with DLD1 [3] was found to be 0.9 ± 0.052; with SW480 [4] it was 0.884 ± 0.0057.
The corresponding values for `C=C(C)c1cc2cc(C(C)=O)c(O)cc2o1` are 1.14 ± 0.13, 1.06 ± 0.071, 1.07 ± 0.057, 1.21 ± 0.29 and 1.12 ± 0.085.
The corresponding values for `[N-]=[N+]=CC(=O)OC[C@H](N)C(=O)O` are 0.717 ± 0.18, 0.887 ± 0.092, 1.07 ± 0.028, 0.977 ± 0.047 and 0.989 ± 0.044.
The matching figures for `O=C(O)CCCc1ccc(N(CCCl)CCCl)cc1`: 1.02 ± 0.035, 0.958 ± 0.011, 1.02 ± 0.067, 0.974 ± 0.037 and 0.966 ± 0.0028.
Regarding `CCCC(C)C1(CC)C(=O)NC(=O)NC1=O` (stereo not given), the cell viability with DLD1 [1] was found to be 1 ± 0.079; with HCT116 it was 0.981 ± 0.02; in the assay on SW480 [2], 0.978 ± 0.0014. The “TCF/Wnt firefly luciferase reporter signal” value with DLD1 [3] is 0.948 ± 0.018; in the assay on SW480 [4], 0.933 ± 0.11.
The corresponding values for `CC(=O)[O][Hg][c]1ccccc1` are 0.0442 ± 0.012, 0.0479 ± 0.031, 0.0258 ± 0.0048, 0.0227 ± 0.0033 and 0.0222 ± 0.0026.
With `CC(C)CCCC1(C)C=Cc2c(O)c3c(c(CCC(C)C)c2O1)OC12C(CC4CC1C(C)(C)OC2(CCC(C)C(=O)O)C4O)C3=O` (stereo not given), the figures for the cell viability in the assay with DLD1 [1], in the assay on HCT116 and in the assay with SW480 [2] were 1.08 ± 0.042, 0.997 ± 0.0042 and 1.07 ± 0.092, respectively. Besides, the “TCF/Wnt firefly luciferase reporter signal” value in the assay on DLD1 [3] worked out at 1.06 ± 0.014; in the assay on SW480 [4], 1.06 ± 0.092.
Take `c1cc2c(cc1[C@H]1OC[C@H]3[C@@H]1CO[C@H]3c1ccc3c(c1)OCO3)OCO2`: the cell viability was found to be 1.03 ± 0.014 in the assay with DLD1 [1], 1.03 ± 0.13 in the assay on HCT116 and 0.952 ± 0.068 with SW480 [2]. The entries for the “TCF/Wnt firefly luciferase reporter signal” value in the assay on DLD1 [3] and in the assay on SW480 [4] were 1.09 ± 0.064 and 0.932 ± 0.21, respectively.
`C=CCN1CC[C@]23c4c5ccc(O)c4O[C@H]2C(=O)CC[C@@]3(O)[C@H]1C5`: the cell viability in the assay with DLD1 [1] came out at 1.04 ± 0.05; with HCT116, 0.936 ± 0.011; in the assay on SW480 [2], 1.08 ± 0.014. The “TCF/Wnt firefly luciferase reporter signal” value was 0.959 ± 0.011 with DLD1 [3] and 0.918 ± 0.019 in the assay with SW480 [4].
The corresponding values for `COC1C(O)C(O[C@H]2CC[C@]3(C=O)C4C(CC[C@]3(O)C2)[C@@]2(O)CC[C@H](C3=CC(=O)OC3)[C@@]2(C)C[C@H]4OC(C)=O)OC(C)C1OC(C)=O` (stereo not given in full) are 0.929 ± 0.11, 1.03 ± 0.083, 0.941 ± 0.044, 0.828 ± 0.042 and 0.83 ± 0.069.
The corresponding values for `CC(=O)Oc1c2c(c(CC=C(C)C)c3c1C(=O)C1=C[C@@H]4CC5C(C)(C)OC(C/C=C(\C)C(=O)O)(C4=O)[C@@]15O3)OC(C)(CCC=C(C)C)C=C2` (stereo not given in full) are 0.809 ± 0.046, 0.933 ± 0.047, 0.913 ± 0.08, 0.706 ± 0.067 and 0.814 ± 0.26.
The corresponding values for `CC(C)=CCC[C@]1(C)C=Cc2c(O)c3c(c(CC=C(C)C)c2O1)O[C@]12C(=C[C@@H]4C[C@H]1C(C)(C)O[C@@]2(C/C=C(/C)C(N)=O)C4=O)C3=O` are 0.976 ± 0.049, 0.9335 ± 0.00071, 1.03 ± 0.021, 0.947 ± 0.011 and 0.895 ± 0.1.
For `O=C1C=CC(=O)c2c(O)cccc21`, the cell viability in the assay with DLD1 [1] stood at 0.921 ± 0.035; with HCT116, 0.972 ± 0.033; in the assay with SW480 [2], 0.961 ± 0.016. Besides, the “TCF/Wnt firefly luciferase reporter signal” value with DLD1 [3] is 1.03; in the assay with SW480 [4], 1.08 ± 0.064.
As to `NCCCNCCSP(=O)(O)O`, the values for the cell viability in the assay on DLD1 [1], with HCT116 and with SW480 [2] were 1.02 ± 0.14, 1.08 ± 0.071 and 1.06 ± 0.021, respectively. Moreover, the entries for the “TCF/Wnt firefly luciferase reporter signal” value in the assay with DLD1 [3] and in the assay on SW480 [4] were 1.1 ± 0.028 and 1.05 ± 0.035, respectively.
The corresponding values for `COP(=S)(OC)Oc1ccc(Sc2ccc(OP(=S)(OC)OC)cc2)cc1` are 1.025 ± 0.0071, 1.06 ± 0.014, 0.987 ± 0.011, 1.06 ± 0.092 and 1.04 ± 0.014.
